The text below walks through data of PubChem BioAssay (EPA / NIEHS).

Calls of active or inactive are those of the source. The calls were made as follows: active = hit-call score of the fitted dose curve at least 0.9, where 1 is the maximum; inactive = score below 0.9.

Assay [1] in a line: ATG_CMV_CIS: Attagene CIS-FACTORIAL HepG2 Assay for human CMV (Internal Marker) (AID 2282928).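 Also: endpoint acts as a background internal control marker rather than a target.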 The settings on record: HepG2 CMV promoter reporter, transcription factor profiling; actives raise or lower the signal. In short, it runs like this:
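24 h chemical treatment, HepG2 with transient multi-reporter transfection; RNA → oligo(dT) RT → PCR → 6-FAM extension → HpaI digest → CE fluorescence. Bidirectional fit, DMSO negative control.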

The nature of assay [2]: ATG_ISRE_CIS: Attagene CIS-FACTORIAL HepG2 Assay for human Interferon Regulatory Factor 1 (IRF1) binding to an Interferon-Stimulated Response Element (ISRE) (AID 2282948). The settings on record: HepG2 ISRE cis-reporter (Attagene), mRNA transcription readout; actives raise or lower the signal. The method, boiled down:
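Multiplexed mRNA reporter readout in human liver HepG2 cells: cis-element-driven reporters transfected, compound added for 24 h, transcripts amplified, fluorescently labelled and sized by capillary electrophoresis; curve fitting bidirectional against DMSO.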

Assay [3] can be described thus: ATG_M_32_CIS: Attagene CIS-FACTORIAL HepG2 Assay for M32 Transcription Factor (Internal Marker) (AID 2282949).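 Also: background control marker of the multiplexed CIS panel rather than a real target.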 Particulars: HepG2 Attagene cis-factorial M32 reporter, mRNA; actives raise or lower the signal. In short, it runs like this: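 HepG2 human liver cells transiently transfected with cis-promoter-driven multiple reporter transcription units, dosed 24 h. Reporter mRNA quantified by RT-PCR, FAM-labelled primer extension, HpaI digest and capillary electrophoresis; bidirectional fit versus DMSO baseline.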

Assay [4] deals with Hepatocyte nuclear factor 6 (Homo sapiens) (UniProt Q9UBC0). In words: ATG_HNF6_CIS: Attagene CIS-FACTORIAL HepG2 Assay for human Hepatocyte Nuclear Factor 6 (HNF6) (AID 2282952). The settings on record: HepG2 Attagene cis-factorial HNF6 reporter transcription; actives raise or lower the signal. In short, it runs like this:
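Endogenous factor activity read in transiently transfected HepG2 via promoter-regulated reporter transcripts. RNA harvested 24 h post-dosing, reverse-transcribed, PCR-amplified, FAM-labelled, HpaI-digested and resolved by capillary electrophoresis; fitted in both directions against DMSO.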

The target in assay [5] is Heat shock factor protein 1 (Homo sapiens) (UniProt Q00613). The experiment in a line: ATG_HSE_CIS: Attagene CIS-FACTORIAL HepG2 Assay for human Heat Shock Transcription Factor 1 (HSE) (AID 2282953). Particulars: HepG2 HSE cis-reporter, Attagene RNA transcription; actives raise or lower the signal. In short, it runs like this:
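Read-out: fluorescence of reporter-specific RT-PCR fragments separated by capillary electrophoresis. HepG2 carrying transfected cis-element reporter units; 24 h dosing; activity fitted in both directions relative to DMSO baseline.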

The nature of assay [6]: ATG_RORE_CIS: Attagene CIS-FACTORIAL HepG2 Assay for human RAR-related Orphan Receptor Element (RORE) (AID 2282959). The settings on record: HepG2 Attagene cis-factorial RORE reporter, mRNA; actives raise or lower the signal. In short, it runs like this:
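Fluorescence intensity of reporter-specific cDNA fragments, separated by capillary electrophoresis, gives the signal. Source: HepG2 liver cells transiently transfected with cis-element reporters and exposed 24 h; DMSO-normalized bidirectional fit.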

In assay [7] the target is Signal transducer and activator of transcription 3 (Homo sapiens) (UniProt P40763). The experiment in a line: ATG_STAT3_CIS: Attagene CIS-FACTORIAL HepG2 Assay for human Signal Transducer and Activator of Transcription 3 (STAT3) (AID 2282963). Particulars: HepG2, Attagene cis-factorial STAT3 reporter transcription; actives raise or lower the signal. In short, it runs like this:
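HepG2, MRTU-transfected, 24 h dosing. RNA → RT → PCR → FAM label → HpaI → CE. Bidirectional fit vs DMSO.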

The nature of assay [8]: ATG_TA_CIS: Attagene CIS-FACTORIAL HepG2 Assay for human TA Basal Promoter (AID 2282964). Particulars: HepG2 Attagene CIS-factorial TA basal promoter reporter; actives raise or lower the signal. The method, boiled down: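 Transfected HepG2, 24 h compound exposure; RNA → RT-PCR → FAM primer extension → HpaI cut → CE fluorescence. Gain/loss-of-signal fitted against DMSO negative control. Background-control readout.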

The nature of assay [9]: ATG_TCF_b_cat_CIS: Attagene CIS-FACTORIAL HepG2 Assay for human T-Cell-Factor with beta-catenin (TCF/b-cat) (AID 2282965). The settings on record: HepG2 TCF/beta-catenin cis-reporter transcription, actives raise or lower the signal. In short, it runs like this:
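HepG2 cells transiently transfected with multiple cis-promoter-regulated reporter transcription units, so endogenous transcription factor activity is measured. Reporter mRNA read 24 hours after dosing by RT-PCR, fluorescent labelling and capillary electrophoresis; bidirectional fitting against DMSO.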

Assay [10] is described as follows: ATG_TAL_CIS: Attagene CIS-FACTORIAL HepG2 Assay for human TAL Basal Promoter (AID 2282966).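 Also: background control endpoint measuring basal TAL promoter reporter mRNA not a specific factor.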 The settings on record: HepG2 Attagene cis-factorial TAL promoter reporter; actives raise or lower the signal. The method, boiled down: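 Background-control endpoint: basal TAL promoter reporter transcripts in transiently transfected HepG2, measured 24 h after dosing. Read-out by RT-PCR with fluorescent primer extension and capillary electrophoresis; gain or loss of signal fitted relative to DMSO.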

A short description of assay [11]: ATG_TGFb_CIS: Attagene CIS-FACTORIAL HepG2 Assay for human Transforming Growth Factor (TGF) (AID 2282967). Particulars: HepG2 Attagene CIS TGFb reporter, mRNA transcription; actives raise or lower the signal. In short, it runs like this: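 Readout: fluorescently labeled reporter cDNA fragments resolved by capillary electrophoresis after RT-PCR. Transfected HepG2 cells dosed for 24 h; endogenous TF activity at TGFB1-linked cis element; gain or loss fitted relative to DMSO.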

Assay [12] can be described thus: ATG_VDRE_CIS: Attagene CIS-FACTORIAL HepG2 Assay for human Vitamin D Receptor Element (VDRE) (AID 2282968). Particulars: HepG2 VDRE cis-reporter transcription, actives raise or lower the signal. In short, it runs like this:
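Steps: transfect HepG2 with multiple reporter transcription units; dose chemicals 24 h; isolate RNA; RT-PCR; label with 6-FAM primer extension; HpaI digest; capillary electrophoresis. Curves fitted both directions against DMSO.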

The target in assay [13] is X-box-binding protein 1 (Homo sapiens) (UniProt P17861). The experiment in a line: ATG_Xbp1_CIS: Attagene CIS-FACTORIAL HepG2 Assay for human X-box Binding Protein 1 (XBP1) (AID 2282972). The settings on record: HepG2 XBP1 cis-element reporter, Attagene multiplex; actives raise or lower the signal. In short, it runs like this:
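Multiplexed cis-reporter readout in transfected HepG2 liver cells. Exposure lasted 24 hours. Activity in either direction was fitted against DMSO as negative control and baseline.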

In assay [14] the target is Transcriptional activator Myb (Homo sapiens) (UniProt P10242). The experiment in a line: ATG_Myb_CIS: Attagene CIS-FACTORIAL HepG2 Assay for human Myeloblastosis (Myb) Proto-Oncogene Transcription Factor (AID 2282986). The settings on record: HepG2 Attagene CIS-FACTORIAL Myb reporter transcription; actives raise or lower the signal. In short, it runs like this: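 Fluorescence signals from capillary electrophoresis of RT-PCR-amplified reporter cDNA give the read-out. Cells: HepG2 transfected with multiple cis-regulated reporter units. Exposure lasts 24 hours; DMSO defines baseline for gain or loss of signal.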
Transcriptional activator Myb (Homo sapiens), sequence (P10242 whole entry, looked up): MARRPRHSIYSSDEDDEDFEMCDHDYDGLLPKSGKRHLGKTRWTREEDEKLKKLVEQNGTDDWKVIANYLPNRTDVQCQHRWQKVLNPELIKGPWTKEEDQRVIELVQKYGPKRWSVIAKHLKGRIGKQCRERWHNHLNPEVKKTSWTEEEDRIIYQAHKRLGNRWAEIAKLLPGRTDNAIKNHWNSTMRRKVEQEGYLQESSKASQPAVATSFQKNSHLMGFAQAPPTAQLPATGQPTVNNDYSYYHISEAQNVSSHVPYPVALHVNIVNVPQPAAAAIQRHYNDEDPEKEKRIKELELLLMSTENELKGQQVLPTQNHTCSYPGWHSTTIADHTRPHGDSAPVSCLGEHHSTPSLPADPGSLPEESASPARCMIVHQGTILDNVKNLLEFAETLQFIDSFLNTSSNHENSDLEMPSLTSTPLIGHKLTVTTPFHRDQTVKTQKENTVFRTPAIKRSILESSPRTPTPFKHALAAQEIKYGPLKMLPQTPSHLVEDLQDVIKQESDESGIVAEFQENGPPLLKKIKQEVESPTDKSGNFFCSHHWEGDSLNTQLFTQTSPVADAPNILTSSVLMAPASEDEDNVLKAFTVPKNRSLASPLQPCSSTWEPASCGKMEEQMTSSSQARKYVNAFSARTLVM

Assay [15] addresses Nuclear respiratory factor 1 (Homo sapiens) (UniProt Q16656). The experiment in a line: ATG_NRF1_CIS: Attagene CIS-FACTORIAL HepG2 Assay for human Nuclear Respiratory Factor 1 (NRF1) Orphan Gene (AID 2282987). The settings on record: HepG2 NRF1 cis-element reporter, Attagene multiplex; actives raise or lower the signal. The method, boiled down: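 Transcriptional reporter readout, one component of a 52-endpoint multiplexed HepG2 panel. Exposure 24 h; mRNA detected via RT-PCR and fluorescent capillary electrophoresis; fitting in both directions against DMSO.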

Assay [16] concerns the target Myc proto-oncogene protein (Homo sapiens) (UniProt P01106). In words: ATG_Myc_CIS: Attagene CIS-FACTORIAL HepG2 Assay for human Myelocytomatosis (Myc) Proto-Oncogene Transcription Factor (AID 2282990). The settings on record: HepG2, Attagene cis-reporter transcription factor activity; actives raise or lower the signal. The method, boiled down: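 HepG2 cells transiently transfected with multiple cis-promoter-driven reporter transcription units, so endogenous TF activity is read. After 24 h compound exposure, reporter mRNA was quantified by RT-PCR, 6-FAM labelling, HpaI digestion and capillary electrophoresis; bidirectional fit versus DMSO.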

Assay [17] is described as follows: ATG_NF_kB_CIS: Attagene CIS-FACTORIAL HepG2 Assay for human Nuclear Factor Kappa B (NF-kB) (AID 2282991). The settings on record: HepG2 Attagene cis-factorial NF-kB reporter mRNA; actives raise or lower the signal. The method, boiled down: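 HepG2, transient multi-reporter transfection, cis promoter elements (endogenous TFs). 24 h exposure. Total RNA → RT → PCR → 6-FAM label → HpaI → CE. Gain/loss vs DMSO.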

The nature of assay [18]: ATG_NRF2_ARE_CIS: Attagene CIS-FACTORIAL HepG2 Assay for human Nuclear Factor Erythroid 2 Related Factor 2 (NFR2) response to Antioxidant Response Elements (ARE) (AID 2282992). Particulars: HepG2 Attagene ARE/NRF2 reporter, transcription factor activity; actives raise or lower the signal. In short, it runs like this:
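Endogenous transcription factor activity in human liver HepG2 cells is tracked via a cis-element-driven reporter within a multiplexed set. mRNA induction is read by RT-PCR and capillary electrophoresis after 24 h, with DMSO as baseline.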

Assay [19] in a line: ATG_Oct_MLP_CIS: Attagene CIS-FACTORIAL HepG2 Assay for human Octamer-Binding Transcription Factor (Oct) (AID 2282993). The settings on record: HepG2 Attagene cis-factorial Oct reporter, mRNA; actives raise or lower the signal. In short, it runs like this:
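Read-out: reporter mRNA via RT-PCR plus capillary electrophoresis of 6-FAM-labelled fragments. Transiently transfected HepG2, 24 h exposure, endogenous TF activity on cis elements. Gain or loss of signal fitted relative to DMSO.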

The target of assay [20] is Cellular tumor antigen p53 (Homo sapiens) (UniProt P04637). In words: ATG_p53_CIS: Attagene CIS-FACTORIAL HepG2 Assay for human p53 Transcription Factor (AID 2282994). The settings on record: HepG2 p53 cis-element reporter, Attagene mRNA; actives raise or lower the signal. In short, it runs like this:
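Steps: transfect HepG2 with multiplexed cis reporter constructs; dose chemicals 24 h; extract RNA, reverse-transcribe, PCR-amplify reporter sequences; FAM-label, HpaI-digest, resolve fragments by CE. Activity fitted both directions relative to DMSO.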

Nuclear respiratory factor 1 (Homo sapiens), sequence (Q16656 whole entry, looked up): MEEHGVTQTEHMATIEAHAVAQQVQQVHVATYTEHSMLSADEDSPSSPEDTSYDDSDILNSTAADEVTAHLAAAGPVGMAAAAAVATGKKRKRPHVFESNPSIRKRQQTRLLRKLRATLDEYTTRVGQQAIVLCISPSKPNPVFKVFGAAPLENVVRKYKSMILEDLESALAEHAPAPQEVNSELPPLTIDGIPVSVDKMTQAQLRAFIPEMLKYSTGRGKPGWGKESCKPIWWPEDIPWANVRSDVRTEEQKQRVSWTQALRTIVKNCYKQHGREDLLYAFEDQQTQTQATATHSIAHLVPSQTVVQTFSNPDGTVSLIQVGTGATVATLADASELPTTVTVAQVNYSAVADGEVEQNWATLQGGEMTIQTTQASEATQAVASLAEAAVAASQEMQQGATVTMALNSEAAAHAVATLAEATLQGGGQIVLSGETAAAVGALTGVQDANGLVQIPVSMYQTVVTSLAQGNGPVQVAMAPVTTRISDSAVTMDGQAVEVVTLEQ
Myc proto-oncogene protein (Homo sapiens), sequence (P01106 whole entry, looked up): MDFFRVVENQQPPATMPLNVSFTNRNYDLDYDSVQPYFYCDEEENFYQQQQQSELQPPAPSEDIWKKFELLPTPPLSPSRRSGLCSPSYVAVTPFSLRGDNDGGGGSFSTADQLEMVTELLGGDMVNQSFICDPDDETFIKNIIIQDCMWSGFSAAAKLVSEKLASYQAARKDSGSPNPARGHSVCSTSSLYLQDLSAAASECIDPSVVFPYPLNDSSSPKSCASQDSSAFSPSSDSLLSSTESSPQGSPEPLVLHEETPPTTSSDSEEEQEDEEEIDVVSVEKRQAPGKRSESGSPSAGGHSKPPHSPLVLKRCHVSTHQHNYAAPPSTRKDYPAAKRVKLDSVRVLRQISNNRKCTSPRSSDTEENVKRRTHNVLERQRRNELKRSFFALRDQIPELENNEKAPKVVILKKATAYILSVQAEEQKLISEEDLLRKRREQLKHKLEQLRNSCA
Signal transducer and activator of transcription 3 (Homo sapiens), sequence (P40763 whole entry, looked up): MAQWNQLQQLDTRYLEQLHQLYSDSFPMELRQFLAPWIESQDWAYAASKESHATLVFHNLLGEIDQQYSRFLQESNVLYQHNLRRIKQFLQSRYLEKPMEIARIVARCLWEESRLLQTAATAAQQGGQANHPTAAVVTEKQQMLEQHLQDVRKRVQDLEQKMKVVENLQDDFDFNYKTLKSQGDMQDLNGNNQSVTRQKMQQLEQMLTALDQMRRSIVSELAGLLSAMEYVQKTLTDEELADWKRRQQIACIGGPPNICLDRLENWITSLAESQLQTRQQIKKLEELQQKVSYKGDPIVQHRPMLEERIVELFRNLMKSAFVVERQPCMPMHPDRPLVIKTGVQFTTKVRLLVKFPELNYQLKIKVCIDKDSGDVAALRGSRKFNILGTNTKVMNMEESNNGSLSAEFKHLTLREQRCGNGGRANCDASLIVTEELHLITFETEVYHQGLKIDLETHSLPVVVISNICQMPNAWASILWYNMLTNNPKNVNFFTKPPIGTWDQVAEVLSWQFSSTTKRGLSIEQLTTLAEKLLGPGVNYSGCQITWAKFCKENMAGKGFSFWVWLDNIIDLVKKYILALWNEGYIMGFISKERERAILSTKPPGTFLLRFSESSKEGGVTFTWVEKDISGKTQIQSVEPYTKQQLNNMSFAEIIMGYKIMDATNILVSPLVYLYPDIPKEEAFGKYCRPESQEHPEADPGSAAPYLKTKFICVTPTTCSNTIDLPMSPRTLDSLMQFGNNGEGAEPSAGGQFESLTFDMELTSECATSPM
X-box-binding protein 1 (Homo sapiens), sequence (P17861 whole entry, looked up): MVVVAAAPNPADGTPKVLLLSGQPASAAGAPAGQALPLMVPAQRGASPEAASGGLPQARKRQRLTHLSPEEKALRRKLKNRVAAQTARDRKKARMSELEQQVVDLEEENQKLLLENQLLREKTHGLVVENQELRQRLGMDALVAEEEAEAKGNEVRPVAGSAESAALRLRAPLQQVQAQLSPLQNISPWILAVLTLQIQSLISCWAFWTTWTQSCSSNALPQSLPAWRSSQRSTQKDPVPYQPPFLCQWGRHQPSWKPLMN
Hepatocyte nuclear factor 6 (Homo sapiens), sequence (Q9UBC0 whole entry, looked up): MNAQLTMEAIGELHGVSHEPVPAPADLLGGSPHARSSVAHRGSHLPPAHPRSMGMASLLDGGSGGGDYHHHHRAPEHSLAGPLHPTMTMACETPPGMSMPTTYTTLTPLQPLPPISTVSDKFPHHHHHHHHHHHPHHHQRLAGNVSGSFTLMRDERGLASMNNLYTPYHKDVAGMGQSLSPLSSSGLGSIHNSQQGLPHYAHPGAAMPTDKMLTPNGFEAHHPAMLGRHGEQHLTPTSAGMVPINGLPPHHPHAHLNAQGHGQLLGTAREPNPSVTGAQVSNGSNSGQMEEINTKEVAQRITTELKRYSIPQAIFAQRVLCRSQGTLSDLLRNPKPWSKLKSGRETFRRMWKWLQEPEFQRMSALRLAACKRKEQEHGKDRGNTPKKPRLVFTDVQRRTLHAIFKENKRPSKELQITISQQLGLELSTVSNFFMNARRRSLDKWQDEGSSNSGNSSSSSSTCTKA
Heat shock factor protein 1 (Homo sapiens), sequence (Q00613 whole entry, looked up, the tested form may be a part): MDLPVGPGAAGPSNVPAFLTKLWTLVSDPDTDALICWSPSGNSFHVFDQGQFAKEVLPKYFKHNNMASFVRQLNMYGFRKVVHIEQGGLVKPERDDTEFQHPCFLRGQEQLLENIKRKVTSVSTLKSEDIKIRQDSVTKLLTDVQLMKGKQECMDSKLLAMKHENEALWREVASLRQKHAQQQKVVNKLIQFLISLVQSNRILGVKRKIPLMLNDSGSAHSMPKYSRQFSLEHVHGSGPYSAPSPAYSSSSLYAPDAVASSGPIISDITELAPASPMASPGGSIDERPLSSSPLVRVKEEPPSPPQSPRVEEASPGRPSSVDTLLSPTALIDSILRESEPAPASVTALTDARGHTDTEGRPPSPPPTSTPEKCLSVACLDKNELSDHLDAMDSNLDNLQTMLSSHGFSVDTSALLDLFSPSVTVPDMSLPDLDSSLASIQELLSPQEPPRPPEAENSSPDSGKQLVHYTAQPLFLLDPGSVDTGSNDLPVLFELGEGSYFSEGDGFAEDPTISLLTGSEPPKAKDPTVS
Cellular tumor antigen p53 (Homo sapiens), sequence (P04637 whole entry, looked up, the tested form may be a part): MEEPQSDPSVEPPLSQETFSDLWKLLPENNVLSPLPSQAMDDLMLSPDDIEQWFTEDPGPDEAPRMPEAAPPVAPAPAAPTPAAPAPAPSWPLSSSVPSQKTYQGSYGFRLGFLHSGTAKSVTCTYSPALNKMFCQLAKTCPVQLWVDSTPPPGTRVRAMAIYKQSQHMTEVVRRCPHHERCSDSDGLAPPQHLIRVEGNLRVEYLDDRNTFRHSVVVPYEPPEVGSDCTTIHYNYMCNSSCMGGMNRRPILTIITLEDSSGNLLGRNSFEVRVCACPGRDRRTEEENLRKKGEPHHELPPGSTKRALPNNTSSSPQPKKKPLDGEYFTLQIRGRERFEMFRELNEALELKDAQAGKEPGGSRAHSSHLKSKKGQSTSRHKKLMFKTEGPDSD

In the case of `Oc1cc(Cl)ccc1Cl`, the call in [1], in [2], in assay [3], in assay [4], in assay [5] and in [6] was inactive. For the same molecule, the result in [7], in [8], in assay [9], in [10], in assay [11] and in assay [12] was inactive. The molecule was called inactive in [13], in assay [14], in assay [15], in assay [16], in assay [17] and in assay [18]. Moreover, the outcome in assay [19] and in assay [20] was inactive.

As to `C[C@]12CC[C@H](O)C[C@H]1CC[C@@H]1[C@@H]2C[C@@H](O)[C@]2(C)[C@@H](C3=CC(=O)OC3)CC[C@]12O`, the AC50 in [1] was 0.72 µM (active); in assay [2], 13.8 µM (active); in assay [4] it was 5.31 µM (active); in assay [5] it was 2.96 µM (active); in assay [10] it was 60.9 µM (active); in assay [12], 2.08 µM (active). For the same molecule, the AC50 was 3.98 µM (active) in assay [13], 5.88 µM (active) in assay [14], 5.24 µM (active) in assay [15] and 2.08 µM (active) in assay [19]. In addition, the result in [3], in assay [6], in assay [7], in [8], in assay [9] and in assay [11] was inactive. For the same molecule, the result in assay [16], in assay [17], in assay [18] and in assay [20] was inactive.

With `O=P1(NCCCl)OCCCN1CCCl` (configuration not stated), the molecule was classed as inactive in assay [1], in [2], in assay [3], in [4], in assay [5] and in assay [6]. For the same molecule, the outcome in assay [7], in [9], in assay [10], in assay [11], in [13] and in [14] was inactive. Besides, the outcome in assay [15], in assay [16], in assay [17], in assay [18] and in assay [19] was inactive.
